# From ChEMBL document CHEMBL3433997, “St. Jude Leishmania screening dataset” (2016)
# Tests used:
# Format in all cases: functional
# [1] = biological target: Solute carrier family 2, facilitated glucose transporter member 1 (Homo sapiens) (UniProt P11166); experiment: ST_JUDE_LEISH: Cytotoxicity at 2uM final concentration against transgenic Leishmania Mexicana promastigotes LmGLUT1 that are glucose transport deficient and complemented with the human glucose transporter GLUT1. Activity is measured by DNA content using SYBR green in vitro
# [2] = biological target: Hexose transporter 1 (Plasmodium falciparum) (UniProt O97467); experiment: ST_JUDE_LEISH: Cytotoxicity at 2uM final concentration against transgenic Leishmania Mexicana promastigotes LmPfHT that are glucose transport deficient and complemented with the Plasmodium falciparum hexose transporter. Activity is measured by DNA content using SYBR green in vitro
# [3] = biological target: Glucose transporter (Leishmania mexicana) (UniProt O61059); experiment: ST_JUDE_LEISH: Cytotoxicity at 2uM final concentration against transgenic Leishmania Mexicana promastigotes LmGT2 that are glucose transport deficient and complemented with the L. Mexicana glucose transporter 2. Activity is measured by DNA content using SYBR green in vitro
# Solute carrier family 2, facilitated glucose transporter member 1 (Homo sapiens), sequence (P11166 whole entry): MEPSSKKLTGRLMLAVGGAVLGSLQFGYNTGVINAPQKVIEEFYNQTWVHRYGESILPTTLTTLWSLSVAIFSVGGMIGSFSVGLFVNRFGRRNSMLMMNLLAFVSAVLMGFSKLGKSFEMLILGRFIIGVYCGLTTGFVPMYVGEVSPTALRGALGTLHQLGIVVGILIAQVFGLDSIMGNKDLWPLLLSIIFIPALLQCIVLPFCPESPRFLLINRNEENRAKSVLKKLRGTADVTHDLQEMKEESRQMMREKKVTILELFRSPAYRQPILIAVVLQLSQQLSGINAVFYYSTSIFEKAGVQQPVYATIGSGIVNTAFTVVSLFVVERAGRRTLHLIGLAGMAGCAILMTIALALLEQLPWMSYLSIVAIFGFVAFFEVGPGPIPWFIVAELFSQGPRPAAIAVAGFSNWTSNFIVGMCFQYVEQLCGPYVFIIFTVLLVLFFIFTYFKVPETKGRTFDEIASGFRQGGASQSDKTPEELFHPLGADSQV
smiles,measurement,setting,value
Clc1ccc(OCCC2CCN(CCCCCCN3CCCCC3)CC2)cc1Cl,inhibition,[1],10.8%
same,inhibition,[2],4.99%
same,inhibition,[3],17%
CCCC(=O)c1cnc2c(Oc3cc(Cl)ncn3)cccc2c1Nc1ccccc1C,inhibition,[1],6.96%
same,inhibition,[2],4.84%
same,inhibition,[3],6.89%
Fc1cccc(COc2ccc(Nc3ncnc4sc(C#C[C@H]5CCCN5)cc34)cc2F)c1,inhibition,[1],0.5%
same,inhibition,[2],2.54%
same,inhibition,[3],0.52%
COc1cc(Nc2nccc(-c3c(-c4cccc(NC(=O)c5c(F)cccc5F)c4)nn4ncccc34)n2)cc(OC)c1OC,inhibition,[1],12.1%
same,inhibition,[2],16.6%
same,inhibition,[3],6.39%
Cc1cccc(C(=O)Nc2ccnc(N3CCC(N(C)Cc4ccc(C#N)cc4)CC3)c2)c1,inhibition,[1],3.54%
same,inhibition,[2],2.52%
same,inhibition,[3],3.1%
COc1ccc(CNCc2cccc(-c3cccc(-c4nc5cc(C(F)(F)F)ccc5[nH]4)c3)c2)cc1,inhibition,[1],5.4%
same,inhibition,[2],4.65%
same,inhibition,[3],3.48%
CCOC(=O)c1ccc(NC(=O)N[C@H]2CCN(CCCCCNC(=O)/C=C/c3ccc(Cl)c(Cl)c3)C2)cc1,inhibition,[1],4.4%
same,inhibition,[2],2.51%
same,inhibition,[3],5.84%
Cc1nc(N)nc(N)c1OCc1cccc2ccccc12,inhibition,[1],0.2%
same,inhibition,[2],1.33%
same,inhibition,[3],-1.23%
Cc1ccc(Nc2nccc(Nc3ccc4c(c3)nc(Nc3cc(C(C)(C)C)on3)n4C)n2)cc1S(C)(=O)=O,inhibition,[1],3.26%
same,inhibition,[2],5.38%
same,inhibition,[3],-1.41%
O=C(Nc1cccc(-c2cccc(-c3nc4ccccc4[nH]3)c2)c1)Nc1ccc2c(c1)OCO2,inhibition,[1],4.3%
same,inhibition,[2],4.48%
same,inhibition,[3],1.05%
CC(NCC(O)Cn1c2ccccc2c2ccccc21)c1ccccc1 (stereo unspecified),inhibition,[1],0.86%
same,inhibition,[2],1.68%
same,inhibition,[3],-1.46%
Cn1nc(-c2ccc(NC(=O)Nc3cc(C(F)(F)F)ccc3F)c(F)c2)c2cnc(NCCCN3CCOCC3)nc21,inhibition,[1],6.47%
same,inhibition,[2],6.96%
same,inhibition,[3],7.47%
Cc1cccc2nc(-c3ccc(-c4cccc(CNCCCN5CCCC5=O)c4)s3)[nH]c12,inhibition,[1],3.74%
same,inhibition,[2],2.33%
same,inhibition,[3],2.91%
Cc1cc(=NN=Cc2ccccc2Cl)c2ccccc2[nH]1,inhibition,[1],8.12%
same,inhibition,[2],8.36%
same,inhibition,[3],5.86%
O=[N+]([O-])c1ccc(Nc2nc(NCc3ccccc3)nc(N/N=C/c3ccccc3[N+](=O)[O-])n2)cc1,inhibition,[1],2.21%
same,inhibition,[2],-0.41%
same,inhibition,[3],0.43%
CC(=O)Nc1ccc(OCCCCCOc2ccc(NC(C)=O)cc2Cl)c(Cl)c1,inhibition,[1],1.91%
same,inhibition,[2],1.52%
same,inhibition,[3],1.13%
COc1cc(CCNc2nc(NCc3cccc4ccccc34)nc(N3CCC(N)CC3)n2)ccc1O,inhibition,[1],5.69%
same,inhibition,[2],4.98%
same,inhibition,[3],2.74%
CCCCCCCN(Cc1ccc(OC(C)(C)C(=O)OCC)cc1)C(=O)Nc1ccccc1OCC,inhibition,[1],-0.85%
same,inhibition,[2],-1.76%
same,inhibition,[3],-2.13%
O=C(Nc1cccc(-c2ccc(-c3nc4cc(F)ccc4[nH]3)s2)c1)c1cccnc1,inhibition,[1],5.68%
same,inhibition,[2],4.85%
same,inhibition,[3],3.13%
Cc1cccc(CN2CCCC3(CCN(Cc4ccccc4O)C3)C2)c1 (stereo unspecified),inhibition,[1],2.62%
same,inhibition,[2],1.27%
same,inhibition,[3],-0.38%
Cc1nnc2c(NC(=O)NC3CCCC3)cc3cc(-c4ccc(CN5CCN(C)CC5)cc4)ccc3n12,inhibition,[1],7.2%
same,inhibition,[2],4.95%
same,inhibition,[3],4.79%
COc1cc2ncnc(Nc3ccc4nc(-c5ccccc5)[nH]c4c3)c2cc1OC,inhibition,[1],4.22%
same,inhibition,[2],3.9%
same,inhibition,[3],2%
Cc1ccc(NC(=O)Nc2ccccc2)cc1-c1ccc(C(=O)Nc2ccncc2)cc1,inhibition,[1],9.17%
same,inhibition,[2],7.89%
same,inhibition,[3],9%
Cc1[nH]c(C)c(-c2ccc(OCc3ccccc3C(F)(F)F)nc2)c(=O)c1Br,inhibition,[1],4.88%
same,inhibition,[2],6.13%
same,inhibition,[3],1.94%
COC(=O)C(Cc1ccccc1)C(CSCc1ccc(OC)cc1)C(=O)N[C@@H](C(=O)OC(C)(C)C)c1ccc(C(C)(C)C)cc1 (stereo partly specified),inhibition,[1],4.24%
same,inhibition,[2],4.41%
same,inhibition,[3],5.18%
Nc1ncc(-c2ccsc2)c2ccc(-c3cc(NCc4ccccc4)ncn3)cc12,inhibition,[1],10.1%
same,inhibition,[2],8.31%
same,inhibition,[3],7.39%
Cc1ccc(NC(=O)c2ccc(CN3CCCN(CC4CCCCC4)CC3)cc2)cc1C,inhibition,[1],7.66%
same,inhibition,[2],7.13%
same,inhibition,[3],8.98%
CCC(=O)N(c1ccccc1)C1CCN(CCCC(NC(=O)c2cc(C(F)(F)F)cc(C(F)(F)F)c2)c2ccc(Cl)c(Cl)c2)CC1 (stereo unspecified),inhibition,[1],8.75%
same,inhibition,[2],5.36%
same,inhibition,[3],6.09%
CCNc1cc(C(=O)N[C@@H](Cc2ccccc2)[C@H](O)CNC2CC3CCC2C3)cc(N2CCCCS2(=O)=O)c1 (stereo partly specified),inhibition,[1],1.78%
same,inhibition,[2],1.76%
same,inhibition,[3],-3.22%
CCC(NCc1ccc(-c2cncc(C(=O)NCC(C)C)c2)cc1)c1ccccc1 (stereo unspecified),inhibition,[1],7.89%
same,inhibition,[2],7.18%
same,inhibition,[3],8.76%
O=C(CN1C(=O)CC1S(=O)(=O)Cc1ccco1)NCCCCCCc1ccc(F)cc1 (stereo unspecified),inhibition,[1],-0.99%
same,inhibition,[2],1.25%
same,inhibition,[3],0.24%
CC(C)N1CCC(N(Cc2ccc(-c3ccc(C(F)(F)F)cc3)cc2)C(=O)Cn2c(SCc3cccc(F)c3F)cc(=O)c3c2CCC3)CC1,inhibition,[1],4.88%
same,inhibition,[2],-0.24%
same,inhibition,[3],-3.84%
